Shown are actives, neighbours in structure and some others; about 4.6% of the full set was active somewhere.
hgDAF-12 ag = hgDAF-12 agonism, primary luciferase screen; HEK293 GAL4-hgDAF12 UAS-luciferase reporter, agonist luminescence; normalized to butyrate control; activation, % at 6.8 µM; 370,000 compounds, 1.8% hits; AID 687014;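 active = activation above a cutoff set at the mean of all screened compounds plus 3 SD, cut at about 10% in these data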;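 note: 0% = DMSO wells and 100% = sodium butyrate wells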
hcDAF12 agonist = activators of H. contortus DAF-12 nuclear receptor. HEK293 hcDAF-12 lit1-tk-luc reporter, luminescence; 0% DMSO, 100% Δ7-dafachronic acid. activation, % at 6.8 µM. 370,000 compounds, 1.4% hits;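 active = activation above the mean of all tested compounds plus 3 SD, cut at about 5.5% in these data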;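 note: 100% = response to 3 µM Δ7-dafachronic acid high control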
ssDAF-12 act = S. stercoralis DAF-12 activation, primary screen | HEK293 ssDAF-12/GRIP1 lit1-tk-luc reporter, luminescence; % of 3 µM dafachronic acid response | activation, % at 6.8 µM | 370,000 compounds, 1% hits;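 active = activation above the mean over all tested compounds plus 3 SD, cut at about 0.9% in these data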;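 note: 0% = DMSO-only wells and 100% = 3 µM delta7-dafachronic acid wells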
DAX1 inh-1 = inhibits human nuclear receptor DAX1 | P51843 | HEK293 Gal4-DAX1 luciferase reporter, luminescence | 340,000 compounds, 0.99% hits | inhibition, % at 6.75 µM;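 active = inhibition above the mean over all tested compounds plus 3 SD, cut at about 4.2% in these data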;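 note: 0% = DAX1-transfected cells with DMSO and 100% = empty-vector control cells with DMSO; inhibition shows as a rise in luminescence from relieved DAX1 repression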
Target sequence (P51843 207-470 limits assumed): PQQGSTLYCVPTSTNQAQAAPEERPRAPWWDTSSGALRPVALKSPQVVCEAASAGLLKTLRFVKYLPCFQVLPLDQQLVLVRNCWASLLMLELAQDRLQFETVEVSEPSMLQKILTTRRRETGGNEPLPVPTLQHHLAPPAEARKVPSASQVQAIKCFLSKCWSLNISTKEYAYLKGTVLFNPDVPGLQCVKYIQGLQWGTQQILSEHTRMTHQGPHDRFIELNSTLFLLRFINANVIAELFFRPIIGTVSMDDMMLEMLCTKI
Wee1 stabilizer = blocks degradation of human Wee1 kinase; reporter increase, % at 5 µM; 220,000 compounds, 1.2% hits; HeLa Luc-Wee1K328M stability, luciferase luminescence; 100% = proteasome inhibitor MG132 effect; P30291; AID 1321;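 active = activation above the mean of all tested compounds plus 3 SD, set per screening run, cut at about 8.8% in these data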;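 note: cells exposed to compound for 20 h before luminescence read; 0% = DMSO alone and 100% = MG132 at 30 µM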
DAX1 inh-2 = inhibitors of DAX1 repression of SF-1 activated StAR promoter. HEK293T StAR-luciferase reporter, SF-1/DAX-1 repression relief. inhibition, % at 6.8 µM. 370,000 compounds, 1.1% hits;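 active = inhibition above the mean over all tested compounds plus 3 SD, cut at about 3.6% in these data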;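 note: 0% = DAX-1 cells with DMSO and 100% = cells lacking DAX-1 with DMSO; higher inhibition means more luminescence from relief of DAX-1 repression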
* hit, by the source's call; . = no result shown.

SMILES	hgDAF-12 ag	hcDAF12 agonist	ssDAF-12 act	DAX1 inh-1	Wee1 stabilizer	DAX1 inh-2
O=C(CN1CCN(Cc2ccccc2F)C1=O)NCc1cccnc1	2	2	-2	0	-1	-1
Cc1nc2cc(Cl)c(Cl)cc2n1CCCO	1	-2	-1	.	10*	0
CC1=C(C(=O)N(C)C)CC(CC(=O)NCCc2ccccn2)C(=O)N1CCCN1CCCC1=O (centres undefined)	-1	0	-1	1	.	1
Cc1ccc(-c2nnc(N)o2)cc1	2	1	-1	0	1	2
COc1ccc(OCC(=O)Nc2nccs2)cc1	8	6.1*	0	-2	5	3
CCOc1ccccc1N1CCN(C(=O)c2cc(S(=O)(=O)N(C)C)ccc2N2CCCC2)CC1	-3	-1	-2	-1	.	-1
COc1cccc(C2N(c3ccc(Cl)cc3)C(=O)C3CCCN32)c1 (centres undefined)	-1	2	0	6.4*	1	1
CCOc1ccc(NS(=O)(=O)c2cc(C(=O)N3CCN(c4ccccc4O)CC3)ccc2Cl)cc1	1	1	-1	0	.	-1
C=CC1=CCN(S(=O)(=O)C(C)(C)C)[C@H]1CCO	-2	2	-1	2	.	1
Cc1ccc(/C=N/n2nnnc2N)o1	-1	-1	-1	0	-3	0
CCOc1ccccc1-c1ccc(C(=O)NCc2ccccc2)o1	-2	-1	-1	7.3*	3	0
Cc1ccc2nc(SCC3CCCCO3)[nH]c2c1 (centres undefined)	12*	5	0	-2	0	3
O=C(COC(=O)c1cccs1)NCCc1ccc(F)cc1	1	-1	-1	1	.	0
COc1ccccc1Cc1c(-c2ccc(F)cc2)nc2c3ccccc3ccn12	5	5.8*	0	.	.	0
O=C(CSc1ccc(-c2ccncc2)nn1)N1CCCCC1	0	-1	-1	1	-1	-1
O=C(CCN1C(=O)S/C(=C\C=C\c2ccccc2)C1=O)Nc1ccc(O)cc1	12*	0	0	2	.	0
CCCCNS(=O)(=O)/C=C/c1ccccc1CNC(=O)OC(C)(C)C	0	-3	-2	.	.	-1
COc1ccc(/C(O)=C2/C(=O)C(=O)N(c3ccccn3)C2c2ccc(C(C)C)cc2)cc1 (centres undefined)	13*	4	1	1	.	2
COC(=O)c1ccc(NC(=O)CCNS(=O)(=O)c2cccc3nonc23)cc1	0	-2	-1	-1	9.1*	0
O=C1Nc2ccccc2C12OC1CCCCC1O2 (centres undefined)	-1	0	0	0	-1	0
COc1ccc(C(=O)CNc2ccc3ccccc3c2)cc1	9	5.9*	0	.	2	0
O=C(C[C@@H]1C/C=C\CCC(=O)OC[C@H](Cc2ccccc2)NC1=O)N[C@@H](CO)Cc1ccccc1	-1	0	-1	1	.	0
COc1ccccc1/C=C/C=N/NC(=O)c1cccs1	10	2	0	7.2*	2	1
CC(C)c1ccc(NC(=O)Nc2cc3sccc3n2C)cc1	3	6.0*	1	0	-1	0
O=C1NC(c2cccc(Br)c2)=N/C1=C\c1ccco1	4	0	-1	-1	2	0
SMILES	hgDAF-12 ag	hcDAF12 agonist	ssDAF-12 act	DAX1 inh-1	Wee1 stabilizer	DAX1 inh-2
C=C1CCC2C(C)(C(=O)O)CCCC2(C)C1CCC(CO)CCO (centres undefined)	1	-1	-2	.	.	-1
COc1ccc(/C=N\Nc2ccccn2)c(OC)c1	11*	5	1	2	.	2
O=C(NC(=S)NNC(=O)[C@H]1C[C@@H]1c1ccccc1)c1cccc(F)c1	0	1	1.4*	-1	-1	1
C=CCn1c(C)cc(C(=O)COc2nncc3ccccc23)c1C	13*	1	0	1	3	2
CC(c1c[nH]c2ccccc12)c1c[nH]c2ccc(Br)cc12 (centres undefined)	4	5.6*	0	.	.	-1
C=CCc1cc(/C=C/c2nc(O)c([N+](=O)[O-])c(=O)[nH]2)cc(OC)c1O	0	0	0	0	9.0*	0

Screening data (PubChem BioAssay)
